In PubChem BioAssay (NCI):
The panel holds about 79,000 compounds, 15% with a hit somewhere; the sample as a whole holds those more often. The source made the active and inactive calls. Rule as the data show it: active = growth inhibition above about 70%; inactive = the rest.

What was measured:
[1] = NCI Yeast Anticancer Drug Screen. Data for the rad52 strain (AID 147);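 also: 0% = growth of vehicle-treated control cultures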; settings: S. cerevisiae rad52 mutant growth inhibition, active compounds read high
Method in brief: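 DNA repair-defective yeast; compound exposure; growth scored against vehicle controls.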

[2] = NCI Yeast Anticancer Drug Screen. Data for the wt1 strain (AID 149);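 also: 0% = growth of vehicle-treated wt1 cultures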; settings: S. cerevisiae wt1 strain (SPY 50644) growth inhibition, active compounds read high
Method in brief: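 Vehicle-normalised growth inhibition; strain wt1; compound exposure.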

[3] = NCI Yeast Anticancer Drug Screen. Data for the rad50EPP+ strain (AID 151);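 also: 0% = growth of vehicle-treated control cultures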; settings: S. cerevisiae rad50 mutant strain, active compounds read high
Method in brief: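 rad50EPP+ yeast treated with test compounds. Readout: growth vs vehicle control.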

[4] = NCI Yeast Anticancer Drug Screen. Data for the mgt1 strain (AID 153); settings: S. cerevisiae mgt1 mutant growth inhibition, active compounds read high
Method in brief: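 Growth inhibition relative to vehicle controls was scored for the mgt1 yeast strain after compound exposure.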

[5] = NCI Yeast Anticancer Drug Screen. Data for the rad50 strain (AID 155);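 also: 0% = growth of vehicle-only cultures of the same strain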; settings: S. cerevisiae rad50 strain growth inhibition, active compounds read high
Method in brief: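 A DNA repair-deficient yeast mutant serves as the test organism; compound-induced growth inhibition is calculated against vehicle-treated cells.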

[6] = NCI Yeast Anticancer Drug Screen. Data for the mec2-1 strain (AID 157); settings: S. cerevisiae mec2-1 strain, active compounds read high
Method in brief: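 Growth inhibition is read against vehicle-treated controls after compound exposure of the mec2-1 yeast strain, which is defective in DNA damage repair or cell cycle control.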

[7] = NCI Yeast Anticancer Drug Screen. Data for the rad14 strain (AID 159);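 also: 0% = growth of vehicle-treated control cultures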; settings: S. cerevisiae rad14 strain growth inhibition, active compounds read high
Method in brief: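 Vehicle-treated cultures served as the baseline for growth inhibition of a DNA repair-mutant yeast strain exposed to each compound.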

[8] = NCI Yeast Anticancer Drug Screen. Data for the sgs1 mgt1 strain (AID 161);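 also: 0% = growth of cultures given vehicle only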; settings: S. cerevisiae sgs1 mgt1 strain, active compounds read high
Method in brief: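 Percent growth inhibition was derived by comparing compound-exposed mutant yeast with vehicle-exposed cultures. The strain carries alterations in DNA damage repair.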

[9] = NCI Yeast Anticancer Drug Screen. Data for the CLN2oe strain (AID 163);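 also: 0% = growth of vehicle-only control cultures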; settings: S. cerevisiae CLN2oe strain, active compounds read high
Method in brief: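 Compound-treated yeast; growth vs vehicle ctrl = % inhibition. Genetically altered strain (cell-cycle control).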

[10] = NCI Yeast Anticancer Drug Screen. Data for the cln2 rad14 strain (AID 165);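 also: 0% = growth equal to vehicle treated cultures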; settings: S. cerevisiae cln2 rad14 strain, active compounds read high
Method in brief: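 Growth inhibition, relative to vehicle-treated controls, is the read-out. The test organism is a yeast strain with defined genetic alterations, cln2 rad14.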

[11] = NCI Yeast Anticancer Drug Screen. Data for the bub3 strain (AID 167); settings: S. cerevisiae bub3 mutant strain, active compounds read high
Method in brief: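 Inhibition values come from growth of compound-treated mutant yeast normalised to vehicle-treated controls.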

[12] = NCI Yeast Anticancer Drug Screen. Data for the wt2 strain (AID 169);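 also: 0% = growth of vehicle-treated yeast cultures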; settings: S. cerevisiae wt2 strain growth inhibition, active compounds read high
Method in brief: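 Compound exposure of yeast; growth compared with vehicle controls; inhibition reported.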

[13] = NCI Yeast Anticancer Drug Screen. Data for the mlh1 strain (AID 171);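 also: 0% = growth of vehicle-treated control cultures of the same strain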; settings: S. cerevisiae mlh1 strain growth inhibition, active compounds read high
Method in brief: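 Compounds are applied to a genetically altered yeast strain, and its growth is compared with that of vehicle-treated cultures to give percent inhibition.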

[14] = NCI Yeast Anticancer Drug Screen. Data for the sgs1 strain (AID 173);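 also: 0% = growth of vehicle-only control cultures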; settings: S. cerevisiae sgs1 mutant, active compounds read high
Method in brief: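 Compounds applied to genetically altered yeast; growth compared with vehicle-treated cultures to give % inhibition.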

[15] = NCI Yeast Anticancer Drug Screen. Data for the mlh1 rad18 strain (AID 175); settings: S. cerevisiae mlh1 rad18 strain growth inhibition, active compounds read high
Method in brief: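 Cells of a genetically altered yeast strain, deficient in DNA damage repair, were treated with compound. Their growth was then compared with that of vehicle-treated cultures to give inhibition.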

[16] = NCI Yeast Anticancer Drug Screen. Data for the rad18 strain (AID 177); settings: S. cerevisiae rad18 mutant growth inhibition, active compounds read high
Method in brief: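 Compounds are applied to a repair-deficient yeast strain, and growth is compared with that of vehicle-treated cultures to give percent inhibition.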

[17] = at 5.0 µM (retest, dose inferred, filed as 0.5)
[18] = at 50.0 µM (retest, dose inferred, filed as 5.0)

Measured: growth inhibition

CC(C)OP(=O)(OC(C)C)C(=NCCO)NNc1ccc([N+](=O)[O-])cc1
active: [1]; at 100.0 µM 79% | [3]; at 33.0 µM 93% | [3]; at 100.0 µM 94% | [4]; at 100.0 µM 74% | [5]; at 50.0 µM 86% | [5]; at 100.0 µM 91% | [8]; at 50.0 µM 85% | [9]; at 100.0 µM 90% | [11]; at 33.0 µM 94% | [11]; at 100.0 µM 95% | [13]; at 100.0 µM 87% | [14]; at 11.0 µM 71% | [14]; at 33.0 µM 95% | [14]; at 100.0 µM 95% | [15]; [18] 96% | [15]; at 50.0 µM 72.9% | [16]; at 100.0 µM 91%
inactive: [1]; at 1.2 µM 8% | [1]; at 3.7 µM 3% | [1]; at 11.0 µM 14% | [1]; at 33.0 µM 31% | [2]; at 1.2 µM -6% | [2]; at 3.7 µM 1% | [2]; at 11.0 µM 6% | [2]; at 33.0 µM 7% | [2]; at 100.0 µM 29% | [3]; at 1.2 µM -2% | [3]; at 3.7 µM 34% | [3]; at 11.0 µM 69% | [4]; at 1.2 µM -34% | [4]; at 3.7 µM -34% | [4]; at 11.0 µM -32% | [4]; at 33.0 µM 0% | [5]; at 1.2 µM -5% | [5]; at 3.7 µM -3% | [5]; [17] 8% | [5]; at 11.0 µM 24% | [5]; at 33.0 µM 59% | [5]; [18] 64% | [6]; at 1.2 µM -23% | [6]; at 3.7 µM -16% | [6]; [17] -2% | [6]; at 11.0 µM -19% | [6]; at 33.0 µM 20% | [6]; [18] 33% | [6]; at 50.0 µM 28.1% | [6]; at 100.0 µM 40% | [7]; at 1.2 µM -10% | [7]; at 3.7 µM 3% | [7]; at 11.0 µM 4% | [7]; at 33.0 µM 3% | [7]; at 100.0 µM 42% | [8]; [17] 1% | [8]; [18] 23% | [9]; at 1.2 µM -17% | [9]; at 3.7 µM 3% | [9]; at 11.0 µM 4% | [9]; at 33.0 µM 44% | [10]; [17] 25% | [10]; [18] 48% | [10]; at 50.0 µM 9.95% | [11]; at 1.2 µM -15% | [11]; at 3.7 µM 22% | [11]; [17] 22% | [11]; at 11.0 µM 49% | [11]; [18] 62% | [11]; at 50.0 µM 56.7% | [12]; at 1.2 µM 1% | [12]; at 3.7 µM -3% | [12]; at 11.0 µM 8% | [12]; at 33.0 µM 26% | [12]; at 100.0 µM 50% | [13]; at 1.2 µM -18% | [13]; at 3.7 µM -22% | [13]; at 11.0 µM 3% | [13]; at 33.0 µM 46% | [14]; at 1.2 µM 24% | [14]; at 3.7 µM 39% | [15]; [17] 48% | [16]; at 1.2 µM 20% | [16]; at 3.7 µM 0% | [16]; at 11.0 µM 13% | [16]; at 33.0 µM 54%

COc1ccc2cc3c4cc5c(cc4cc[n+]3cc2c1OC)OCO5
active: [1]; at 11.0 µM 75% | [1]; at 33.0 µM 94% | [1]; at 100.0 µM 97% | [2]; at 33.0 µM 84% | [2]; at 100.0 µM 95% | [3]; at 33.0 µM 77% | [3]; at 100.0 µM 88% | [4]; at 33.0 µM 89% | [4]; at 100.0 µM 97% | [5]; at 3.7 µM 70% | [5]; [17] 76% | [5]; at 11.0 µM 88% | [5]; at 33.0 µM 94% | [5]; [18] 96% | [5]; at 50.0 µM 97.1% | [5]; at 100.0 µM 97% | [6]; at 33.0 µM 89% | [6]; [18] 97% | [6]; at 50.0 µM 92.2% | [6]; at 100.0 µM 97% | [7]; at 11.0 µM 78% | [7]; at 33.0 µM 96% | [7]; at 100.0 µM 98% | [8]; [18] 97% | [8]; at 50.0 µM 93.3% | [9]; at 33.0 µM 79% | [9]; at 100.0 µM 97% | [10]; [18] 94% | [10]; at 50.0 µM 89.2% | [11]; at 33.0 µM 88% | [11]; [18] 96% | [11]; at 50.0 µM 97.6% | [11]; at 100.0 µM 98% | [12]; at 33.0 µM 87% | [12]; at 100.0 µM 97% | [13]; at 33.0 µM 87% | [13]; at 100.0 µM 97% | [14]; at 11.0 µM 83% | [14]; at 33.0 µM 96% | [14]; at 100.0 µM 98% | [15]; [18] 97% | [15]; at 50.0 µM 97% | [16]; at 33.0 µM 89% | [16]; at 100.0 µM 97%
inactive: [1]; at 1.2 µM 22% | [1]; at 3.7 µM 48% | [2]; at 1.2 µM 8% | [2]; at 3.7 µM 29% | [2]; at 11.0 µM 50% | [3]; at 1.2 µM 0% | [3]; at 3.7 µM 20% | [3]; at 11.0 µM 60% | [4]; at 1.2 µM 15% | [4]; at 3.7 µM 39% | [4]; at 11.0 µM 62% | [5]; at 1.2 µM 33% | [6]; at 1.2 µM 9% | [6]; at 3.7 µM 32% | [6]; [17] 57% | [6]; at 11.0 µM 55% | [7]; at 1.2 µM 18% | [7]; at 3.7 µM 46% | [8]; [17] 68% | [9]; at 1.2 µM 13% | [9]; at 3.7 µM 29% | [9]; at 11.0 µM 49% | [10]; [17] 55% | [11]; at 1.2 µM 6% | [11]; at 3.7 µM 19% | [11]; [17] 43% | [11]; at 11.0 µM 46% | [12]; at 1.2 µM 38% | [12]; at 3.7 µM 32% | [12]; at 11.0 µM 62% | [13]; at 1.2 µM 12% | [13]; at 3.7 µM 31% | [13]; at 11.0 µM 53% | [14]; at 1.2 µM 24% | [14]; at 3.7 µM 28% | [15]; [17] 63% | [16]; at 1.2 µM 8% | [16]; at 3.7 µM 28% | [16]; at 11.0 µM 53%
